Rows were chosen to be rich in hits. Some 2.1% of all compounds tested hit in one or more screens of this group.
uPA surface inh = blocks generation of uPA at the cell surface; actives 0.31% (n = 330,000); Potency, µM (top dose mostly 38.3 µM), most hits filed as inhibitors; cell surface uPA generation assay, qHTS; active = well fitted inhibition curve with a large enough effect; inconclusive = small, poorly fitted or top-dose-only effect; inactive = no such curve, though single readings can be large or run the other way; tested in mouse RAW 264.7 cells; also: nearly all actives have a fitted effect of over 55% in size
Giardia kill = kills Giardia lamblia. Giardia lamblia trophozoite viability. activity change, % at 7.66 µM, hits read low. actives 0.15% (n = 340,000). AID 540267; in the data active = activity change below about -80%; inconclusive = between about -30% and that limit;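 also: parasites exposed to compound for two days anaerobically before the ATP read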
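Trophozoites 100 cells/well + cpd; 48 hrs, 37 deg C, anaerobic. ATPLite 1-Step added, 15-30 min RT, luminescence read (ATP-based viability).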
Mito fusion act = inhibitors of mitochondrial division or activators of mitochondrial fusion; AID 485298; S. cerevisiae fusion-defective mutant growth rescue, CellTiterGlo 48 h; actives 0.23% (n = 320,000); Potency, µM (doses to about 46.1 µM), hits mostly activators; also: nearly all actives have a fitted effect of over 45% in size
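Read-out: ATP-based luminescence (CellTiterGlo, 10 min ambient) reporting growth of fusion-defective ts yeast after 48 hours at 37C on glycerol/ethanol YPEG medium in the presence of compound.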
p53 reactivation = re-activators of mutant p53 | H1299 p53-A138V BP100-luciferase reporter, luminescence, 24 h | Potency, µM (titrated, usually from 92.2 µM), most hits filed as activators | actives 0.063% (n = 320,000); also: nearly all actives have a fitted effect of over 45% in size
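H1299 (p53-null), stable ts p53-A138V + BP100-Luc; 1000 cells/well, Opti-MEM/10% FBS; cpd 4 pt, 1:5; 24 h, 37 deg C, 5% CO2; detection reagent 10 min RT; luminescence.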
ClpP mod = qHTS Assay for Activators of ClpP; purified B. subtilis ClpP, FRET peptide cleavage, 20 min; Potency, µM (titrated, usually from 57.5 µM); actives 1.9% (n = 340,000); AID 651965, 2013; active = well fitted falling curve with a large enough effect; inconclusive = small, poorly fitted or top-dose-only effect; inactive = no such curve, though single readings can be large or run the other way; also: the source files actives as falling curves though it sought activators and does not explain the sign; nearly all actives have a fitted effect of over 65% in size
Target sequence (P80244 whole entry, looked up): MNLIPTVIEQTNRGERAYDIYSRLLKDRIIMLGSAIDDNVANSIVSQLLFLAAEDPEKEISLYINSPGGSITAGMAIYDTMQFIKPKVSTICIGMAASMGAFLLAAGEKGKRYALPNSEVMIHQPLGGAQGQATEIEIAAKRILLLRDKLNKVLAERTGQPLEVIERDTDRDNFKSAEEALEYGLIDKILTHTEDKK
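FRET quenching reversal measured ClpP activation: 10 microg/mL B. subtilis ClpP at pH 8 with the FRET-FV decapeptide, read at 430 nm after 320 nm excitation. The 20-min minus 0-min signal was scaled between DMSO/no-enzyme wells and ADEP (5.8 microM final).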
B2AR arrestin = beta2AR (human) beta-arrestin recruitment activity | P07550 | beta-arrestin recruitment to beta2AR, cell-based reporter | Potency, µM (top dose mostly 46.1 µM), hits mostly activators | actives 0.02% (n = 330,000); also: nearly all actives have a fitted effect of over 65% in size
Target sequence (P07550 whole entry, looked up): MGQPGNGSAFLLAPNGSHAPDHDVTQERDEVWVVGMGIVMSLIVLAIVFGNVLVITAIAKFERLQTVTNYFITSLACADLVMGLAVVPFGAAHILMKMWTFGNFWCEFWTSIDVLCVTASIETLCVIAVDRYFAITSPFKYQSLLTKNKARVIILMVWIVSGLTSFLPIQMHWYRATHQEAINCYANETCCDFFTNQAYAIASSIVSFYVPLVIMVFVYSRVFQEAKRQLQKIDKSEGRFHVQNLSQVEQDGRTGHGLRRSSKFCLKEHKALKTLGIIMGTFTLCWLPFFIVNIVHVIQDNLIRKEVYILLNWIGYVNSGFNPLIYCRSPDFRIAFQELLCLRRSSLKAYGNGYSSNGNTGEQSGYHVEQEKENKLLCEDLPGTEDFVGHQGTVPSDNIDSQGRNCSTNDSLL
Of the large screens only hits and unclear results are named; the others gave an inactive call. Unless noted, calls follow the shape of the dose curve; as a rule, active = well fitted curve in the direction sought with a large enough effect; inconclusive = small, poorly fitted or top-dose-only effect, or another doubt; inactive = no such curve, though single readings can be large; an effect the other way counts as inactive or inconclusive.

CCN(CC)CCOC(=O)c1ccc(N/C=C(/C#N)c2nc(-c3cc4ccccc4oc3=O)cs2)cc1	Giardia kill -88.6, Mito fusion act 8.91µM
CCOC(=O)c1[nH]c2cc3c(cc2c1NC(=O)CN1CCc2ccccc2C1)OCO3	ClpP mod 3.16µM
CCOC(=O)c1oc2ccccc2c1NC(=O)c1ccccc1OC	ClpP mod 35µM (no result: uPA surface inh)
COCCn1c(=S)[nH]c2cc(C(=O)NCC3CCCO3)ccc2c1=O (configuration not stated)	none (no result: uPA surface inh)
CCNc1nc(C)cc(COC)c1C#N	none
COc1ccc(N2CCN(C(c3ccccc3)c3nnnn3C(C)(C)C)CC2)cc1 (configuration not stated)	none (no result: uPA surface inh, Giardia kill, Mito fusion act, p53 reactivation, B2AR arrestin)
CCOC(=O)CSc1nc2cc(C)ccc2cc1C#N	none
Cc1ccc(S(=O)(=O)C2CCN(c3nc(-c4cccs4)nc4ccccc34)CC2)cc1	none (no result: uPA surface inh, Mito fusion act, p53 reactivation, B2AR arrestin)
O=C(CSc1nc2scc(-c3ccccc3)c2c(=O)[nH]1)Nc1ccccc1	none
Cc1ccc(CSc2nnc(-c3ccc4c(c3)OCO4)o2)cc1	none
CCC(=O)N1CCCc2cc(S(=O)(=O)N3CCC(C(=O)NC4CCC(C)CC4)CC3)ccc21 (configuration not stated)	none (no result: uPA surface inh, Giardia kill, Mito fusion act, p53 reactivation, B2AR arrestin)
N=c1c(C(=O)NCc2ccco2)cc2c(=O)n3ccccc3nc2n1CC1CCCO1 (configuration not stated)	ClpP mod 28µM (no result: Mito fusion act, p53 reactivation, B2AR arrestin)
O=C1Nc2ccc(I)cc2/C1=C/c1cc(Br)c(O)c(Br)c1	Mito fusion act 0.46µM (no result: uPA surface inh, Giardia kill, p53 reactivation, ClpP mod, B2AR arrestin)
O=C(NCc1ccco1)c1ccc2c(c1)C(=O)N(Cc1ccccc1)C2=O	ClpP mod 28µM
Cc1nc(SCC(=O)Nc2ccccn2)n[nH]1	none (no result: ClpP mod)
CC(C)C[C@H](NC(=O)OC(C)(C)C)C(=O)N/N=C/C1=Cc2ccccc2OC1C (some centres not stated)	ClpP mod 28.2µM (no result: uPA surface inh)
CN(C)S(=O)(=O)c1ccc2c(c1)N(CC(=O)N1CCN(c3ccc(F)cc3)CC1)CCS2	none (no result: uPA surface inh, Giardia kill, Mito fusion act, p53 reactivation, B2AR arrestin)
Cc1ccc(-c2nnc(SCC(=O)c3ccc(Cl)cc3)n2-c2ccccc2)cc1	none (no result: uPA surface inh, Giardia kill, Mito fusion act, p53 reactivation, B2AR arrestin)
Cc1cccc(N(Cc2cc3ccc(C)cc3[nH]c2=O)S(=O)(=O)c2ccccc2)c1	ClpP mod 25.1µM
Cc1ccc(C(=O)Nc2cccc(C(=O)NCc3ccccc3)c2)cc1	uPA surface inh 10µM
Cc1ccccc1N1CCN(Cc2ccc([N+](=O)[O-])o2)CC1	Giardia kill -83.1 (no result: ClpP mod)
Cc1oc2ncn(CC(C)C)c(=O)c2c1C(=O)NCCCN1CCC(C)CC1	none (no result: uPA surface inh, Giardia kill, Mito fusion act, p53 reactivation, B2AR arrestin)
CCN(CC)c1cc(C)c2cc(NC(=O)/C=C/c3ccc(C)cc3)ccc2n1	none (no result: uPA surface inh, Giardia kill, Mito fusion act, p53 reactivation, B2AR arrestin)
Cc1ccc(NC(=O)C2CCC(CNS(=O)(=O)c3ccc4c(c3)CCCC(=O)N4)CC2)cc1F (configuration not stated)	none (no result: uPA surface inh, Giardia kill, Mito fusion act, p53 reactivation, B2AR arrestin)
CCCN1CCC(=O)N(C(CSc2ccc(Br)cc2)c2ccccc2)CC1 (configuration not stated)	none (no result: uPA surface inh, Mito fusion act, p53 reactivation, ClpP mod, B2AR arrestin)
COc1ccc(C(=O)Nc2cc3c(cc2N2CCCC2)n(C)c(=O)c(=O)n3C)cc1OC	ClpP mod 31.6µM (no result: uPA surface inh, Giardia kill, Mito fusion act, p53 reactivation, B2AR arrestin)
CCc1ccccc1N(C)C(=O)Cn1cnc2sc(C)c(S(=O)(=O)N3CCN(c4ncccn4)CC3)c2c1=O	none (no result: uPA surface inh, Giardia kill, Mito fusion act, p53 reactivation, B2AR arrestin)
CCCCN(C)S(=O)(=O)c1cc(-c2cc(C)no2)ccc1C	none (no result: uPA surface inh, Giardia kill, Mito fusion act, p53 reactivation, B2AR arrestin)
CCC(Cn1nnc2ccccc2c1=O)NC(=O)Nc1cc(C)cc(C)c1 (configuration not stated)	none (no result: uPA surface inh, Giardia kill, Mito fusion act, p53 reactivation, B2AR arrestin)
C=C(c1ccc2ccccc2n1)c1cccs1	none (no result: uPA surface inh, Giardia kill, Mito fusion act, p53 reactivation, B2AR arrestin)
CC(Sc1ccc2ccccc2n1)C(=O)O (configuration not stated)	p53 reactivation inconclusive
CCCC(=O)Nc1cccc(NC(=O)c2cccc([N+](=O)[O-])c2C)c1	ClpP mod 11.2µM
COc1ccc(NC(=O)c2ccccc2NC(=O)C2CCCCC2C(=O)O)cc1 (configuration not stated)	none (no result: Mito fusion act, p53 reactivation, B2AR arrestin)
O=C(N/N=C/C(Cl)=C/c1ccccc1)c1cnccn1	p53 reactivation inconclusive
O=c1c2ccccc2sc2nc(C3CCCCC3)n(Cc3ccco3)c(=O)c12	Mito fusion act 3.5µM (no result: uPA surface inh)
CC(C)c1nc(N2CCOCC2)c(C#N)c2c1CCC2	ClpP mod 25µM
O=C(CCn1cnnn1)N1CCCC(Nc2ccc(F)c(F)c2)C1 (configuration not stated)	ClpP mod 31.6µM

Compound activity from PubChem.
